LDHA inh = LDHA (human) enzyme inhibition. P00338. activity change, % (values are at about 110 or 230 µM). 0.15% of 480,000 active. purified LDHA, NADH/diaphorase-resazurin fluorescence; hits give low values; in the data active = activity change below about -30%; inconclusive = mostly about -25% to -30%;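 also: plate controls were DMSO wells for no effect and wells without enzyme for full effect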
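LDH5 2 nM; NADH 0.06 mM, pyruvate 0.2 mM; 200 mM Tris pH 7.4, EDTA, Tween-20; 5 min RT. Detection: diaphorase 0.133 mg/mL + resazurin 37 µM, fluorescence ex540/em590 at 0 and 20 min; normalized to enzyme-free and DMSO wells.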
Nrf2 block = inhibitors of Nrf2 signaling. A549 ARE-Fluc reporter, luciferase luminescence, 18-24 h. Potency, µM (highest dose often 46 µM), without a hit: at the top dose activity change, negative = inhibition, hits mostly inhibitors. 2.1% of 360,000 active. AID 504444; also: potency is read from the fitted curve at half-maximal effect; % is scaled to controls: 0 for no effect and ±100 for the full control effect; nearly all actives have a fitted effect of over 60% in size
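Concentration-response testing used A549 ARE_Fluc cells at 5000 cells/well. Following an 18-24 h compound incubation, viability was read by fluorescence (Ex 405/Em 525) and luciferase output by luminescence.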
A549 viability = kills or reduces viability of A549 cells in Nrf2 counter-screen | A549 ARE-Fluc cells, CellTiter-Fluor viability, 18-24 h | Potency, µM (top dose mostly 46 µM), for inactives: top-dose activity change, negative = cytotoxicity, actives largely listed as inhibitors | 0.16% of 390,000 active; also: potency is read from the fitted curve at half-maximal effect; % is scaled to controls: 0 for no effect and ±100 for the full control effect
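A549 ARE_Fluc cells in 5% FBS OPTI-MEM were exposed to compounds in concentration-response for 18-24 h at 37 deg C. Viability was read by CellTiter-Fluor fluorescence (Ex 405/Em 525) after 30 min, before the luciferase read.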
Nrf2 ARE act = activators of Nrf2 (ARE) signaling. AREc32 ARE-luciferase reporter (MCF7-derived line), luminescence, 24 h. Potency, µM (doses to about 46.1 µM), for inactives: at the highest dose activation, most hits filed as activators. 0.31% of 410,000 active. AID 624171; also: potency is read from the fitted curve at half-maximal effect; % of control where 0% means no effect; nearly all actives have a fitted effect of over 65% in size
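Reporter line AREc32 (ARE-Fluc), seeded overnight in OPTI-MEM with 5% FBS; compound pin-transferred, 24 hr at 37 deg C, 5% CO2; luminescent read-out.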
ALOX12 inh = blocks human arachidonate 12S-lipoxygenase. P18054. purified 12hLO, xylenol orange hydroperoxide absorbance. Potency, µM (titrated, usually from 108 µM), without a hit: top-dose activity change, negative = inhibition, actives largely listed as inhibitors. 1.1% of 580,000 active; also: potency is read from the fitted curve at half-maximal effect; % is scaled to controls: 0 for no effect and ±100 for the full control effect
Target sequence (P18054 whole entry, looked up): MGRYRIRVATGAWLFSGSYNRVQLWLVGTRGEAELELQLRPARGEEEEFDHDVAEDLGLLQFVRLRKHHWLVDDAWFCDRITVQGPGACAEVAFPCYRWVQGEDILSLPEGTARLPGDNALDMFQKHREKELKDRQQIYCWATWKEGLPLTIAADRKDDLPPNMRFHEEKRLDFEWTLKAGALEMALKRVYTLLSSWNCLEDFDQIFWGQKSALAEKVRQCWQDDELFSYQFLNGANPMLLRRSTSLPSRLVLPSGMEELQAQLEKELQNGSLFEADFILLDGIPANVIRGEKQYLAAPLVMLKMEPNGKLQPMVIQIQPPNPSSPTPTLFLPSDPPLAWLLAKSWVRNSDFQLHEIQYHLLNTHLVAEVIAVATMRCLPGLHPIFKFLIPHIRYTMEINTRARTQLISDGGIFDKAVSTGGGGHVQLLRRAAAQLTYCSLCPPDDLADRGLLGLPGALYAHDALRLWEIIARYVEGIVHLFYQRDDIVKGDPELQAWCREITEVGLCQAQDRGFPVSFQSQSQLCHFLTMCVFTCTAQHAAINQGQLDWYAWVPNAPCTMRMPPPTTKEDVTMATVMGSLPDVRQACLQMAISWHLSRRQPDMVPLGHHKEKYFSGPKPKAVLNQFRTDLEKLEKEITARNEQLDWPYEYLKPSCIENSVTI
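Purified human 12hLO (150 nM final) in 25 mM Hepes, 0.01% Triton X-100, pH 7.0 was preincubated 15 min at room temperature with compound. Then 40 uM arachidonic acid was added, 30 min. Hydroperoxide was read by Fe-XO absorbance ratio 573/405 nm.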
ERG-DNA inh = blocks human ERG Ets domain binding to DNA | P11308 | fluorescence polarization, His-ERG Ets domain / labelled DNA | Potency, µM (highest dose often 76.9 µM), without a hit: top-dose FP activity, negative = inhibition, most hits filed as inhibitors | 0.028% of 370,000 active | AID 624246; active = well fitted inhibition curve with a large enough effect in the polarisation, with a control signal flat; inconclusive = small, poorly fitted or top-dose-only effect, or effect the other way, or a change in a side signal; inactive = no such curve, though single readings can be large or run the other way; the % refers to the polarisation;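 also: polarization taken with two DNA probes labelled with fluorescein and Texas red; potency is read from the fitted curve at half-maximal effect; % of control where 0% means no effect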
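His-tagged ERG Ets domain (1 uM in the protein solution; 300mM KCl, 50mM Tris-HCl, 1mM EDTA, 1mM DTT, pH 7.5) received compound, then a probe mix of 5 nM fluorescein-DNA and 100nM Texas-615-DNA. Fluorescence polarization was read for both dyes.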
* hit, by the source's call; ? = inconclusive; . = not tested or not shown; [ ] = another dose, or the depositor's remark. An excerpt weighted towards active compounds, which were near 2.7% of everything screened. Unless noted, calls follow the shape of the dose curve; as a rule, active = well fitted curve in the direction sought with a large enough effect; inconclusive = small, poorly fitted or top-dose-only effect, or another doubt; inactive = no such curve, though single readings can be large; an effect the other way counts as inactive or inconclusive.

SMILES | LDHA inh | Nrf2 block | A549 viability | Nrf2 ARE act | ALOX12 inh | ERG-DNA inh
C=CCNC(=S)NS(=O)(=O)c1cccs1 | -6 | 5% | 0% | 0% | 1.1µM* | -1%
CN1CCN(CCNC(=O)c2sc3ncccc3c2-n2cccc2)CC1 | 11 | . | . | . | -16% | .
Nc1nccnc1C(=O)NCCSCc1cccs1 | 8 | . | . | . | 6% | .
Cc1ccc(SCc2ccccc2C#N)cc1 | -11 | . | . | . | -47% | .
O=c1cc(-c2c(O)c3ccccc3n(Cc3ccccc3)c2=O)[nH][nH]1 | 19 | -6% | 0% | 0% | 25µM* | 6%
COc1cccc(CN2CCNc3cc(Nc4ccccc4)ncc3C2)c1 | . | . | . | . | -1%[176 µM] | .
C/C(=N/Nc1ccc(S(N)(=O)=O)cc1[N+](=O)[O-])c1cccc(Cl)c1 | 1 | . | . | . | ? | .
CC(SCCCn1c(=O)c2c(ncn2C)n(C)c1=O)c1ccccc1Cl (configuration not stated) | 0 | . | . | . | 13% | .
O=C(/C=C/c1ccc(Br)o1)Nc1nccs1 | 0 | ? | 1% | 6.3µM* | -3% | 10%
N#Cc1cccc(NC(=O)Cn2nc3c(N4CCOCC4)nc4ccccc4n3c2=O)c1 | -7 | . | . | . | -1% | .
O=C(NNC(=O)c1ccc([N+](=O)[O-])o1)c1ccccc1 | 4 | . | ? | 22µM* | 0% | 1%
COc1ccccc1CNC(=O)COC(=O)c1cc(-c2ccco2)nc2ccccc12 | -3 | 2% | -1% | ? | ? | .
CC(=O)c1cnn(-c2cc(Nc3ccc(F)c(F)c3)nc(C)n2)c1C | 3 | . | . | . | ? | .
Cc1ccccc1OCCCn1c(CO)nc2ccccc21 | -2 | 4% | 0% | 3% | 7% | 1%
COC(=O)c1sc(N)c(C#N)c1C | 1 | . | . | . | 4.5µM* | .
CCOC(=O)C1=C(C)NC(=S)NC1c1ccc(-c2ccc(Cl)cc2)o1 (configuration not stated) | -3 | ? | -3% | 16% | 32µM* | .
O=C1N/C(=C\c2ccccc2)c2ccccc21 | -5 | ? | 13%[1.84 µM] | 8.9µM* | 10% | 0%
O=[N+]([O-])c1ccccc1N/N=C\c1ccccc1F | -9 | ? | -19% | ? | 0% | -11%
CCN(C=NC1=NN(c2cccc(C(F)(F)F)c2)CC1)CC | 0 | 2% | 14% | 2% | ? | 8%
COc1ccc(-c2cc3nc(C)c(CCC(=O)NCCc4ccc(Cl)cc4)c(C)n3n2)c(OC)c1 | 0 | ? | ? | 0% | -13% | -4%
Cc1ccc(NC(=O)c2cc(N3C(=O)C=CC3=O)ccc2Cl)cc1C | 1 | 12% | 0% | 12% | 3.5µM* | 0%
COc1ccc(NC(=O)Cc2cc(Cl)c3c(c2)OCCO3)cc1S(=O)(=O)N(C)C | 0 | . | . | . | ? | .
O=[N+]([O-])c1cc(NS(=O)(=O)c2ccc(Cl)nc2)ccc1Cl | -15 | 16µM* | ? | 1% | ? | -1%
Cc1cccc(OC[C@H]2C[C@@H](NC(=O)c3ccc(C#N)cc3)[C@H](O)[C@@H]2O)n1 | . | . | . | . | 25µM* | .
Cc1oc(-c2cccs2)nc1CC(=O)Nc1ccccc1Cc1ccccc1 | -4 | . | . | . | ? | .
SMILES | LDHA inh | Nrf2 block | A549 viability | Nrf2 ARE act | ALOX12 inh | ERG-DNA inh
O=C(c1ccc(N2CCCCC2)c([N+](=O)[O-])c1)N(Cc1ccccc1)c1ccccn1 | -6 | 16µM* | -8% | 3% | -22% | -4%
CCN(CCc1ccccc1)c1ccc2c(c1)C1CC2CCN1C(=O)OCc1ccccc1 (configuration not stated) | -4 | 27% | -6% | -1% | -8% | 3%
COc1ccc(CN2CCN(S(=O)(=O)c3ccc(NC(C)=O)cc3)CC2)cc1 | -20 | 16µM* | -12% | -1% | -15% | -4%
COc1ccc2c(c1)C(n1ccc3ccccc31)C(=O)N2Cc1ccc(C(C)C)cc1 (configuration not stated) | . | . | . | . | 14µM* | .
COc1ccccc1N1CSC2=C(C#N)C(c3ccc(SC)cc3)CC(=O)N2C1 (configuration not stated) | -3 | -5% | 5% | 0% | 11µM* | 8%
COc1cccc(CN2Cc3cc(NS(=O)(=O)c4ccccc4)ccc3OCC2=O)c1OC | . | . | . | . | 10µM* | .
COc1ccc(NC(=O)Cc2ccccc2)cn1 | 3 | -2% | -7% | 0% | 12% | -1%
COc1cccc(NC(=O)c2ccc(CNS(=O)(=O)c3ccc4c(c3)C(C)(C)C(=O)N4C)cc2)c1 | -1 | 16µM* | -2% | 0% | -41% | 0%
CN(C)CCCN(Cc1ccccc1)C(=O)c1nn(C)c(=O)c2ccccc12 | -16 | . | . | . | 1% | .
CN1CC(=O)N(C2CCNCC2)Cc2c(NC3CCCCC3O)ncnc21 (configuration not stated) | . | . | . | . | 11µM* | .
Cc1cccc(OC[C@H]2C[C@@H](NC(=O)C3CCCC3)[C@H](O)[C@@H]2O)n1 | . | . | . | . | 2%[176 µM] | .
N#Cc1c(SCC(=O)Nc2nc3ccc(Br)cc3s2)sc2c(O)cc(=O)[nH]c12 | 0 | 0% | 1% | 0% | 16µM* | 0%
Cc1cc(C(=O)CSc2nc(N)cc(N)n2)c(C)n1CCc1ccc(F)cc1 | 1 | 15µM* | -19% | 3% | 20% | 1%
O=C1NN(c2ccc(Cl)cc2)C(=O)/C1=C\c1ccc(-c2cccc(C(=O)O)c2)o1 | 2 | ? | -2% | 2% | 40µM* | -4%
CCCn1nc([N+](=O)[O-])c(C(C#N)c2nc3ccccc3o2)c(Cl)c1=O (configuration not stated) | 1 | 10% | ? | 5% | 40µM* | 11%
O=C(OCc1cc([N+](=O)[O-])cc2c1OCOC2)C12CC3CC(CC(Br)(C3)C1)C2 | 7 | . | . | . | ? | .
CCSc1oc(-c2ccccc2)nc1S(=O)(=O)c1ccc(C)cc1 | -9 | . | . | . | ? | .
Cc1ccc(-c2noc([C@@H]3C[C@@H](O)CN3Cc3ccccc3O)n2)cc1F | . | . | . | . | 32µM* | .
Cc1ccc(CNCc2ccc(-c3cccc(C(=O)O)c3)o2)cc1 | 0 | . | . | . | ? | .
C[C@H](c1ccccc1)N1C[C@H](COCc2ccccc2)Oc2cc(N3CCC[C@H]3CO)ccc2S1(=O)=O | -9 | . | . | 0% | 50µM* | .
COc1ccccc1NC(=O)CSc1nc(N2CCOCC2)c2c(c1C#N)CCCC2 | 11 | . | . | . | -4% | .
CC1CCN(C(=O)C(=O)N2CCN(c3nc(C(C)C)c4c(c3C#N)CCCC4)CC2)CC1 | 8 | . | . | . | ? | .
CSC1=NSC2=NC(=O)/C(=C/c3coc4ccc(O)cc4c3=O)C(=N)N12 | 6 | 3% | -3% | 4% | 18µM* | 64%
Cc1cccc(OCC(=O)N/N=C/C=C/c2ccco2)c1 | 12 | 12% | -1% | 22µM* | ? | 3%
COc1ccc(CNc2ncc(-c3ccccc3)n2C)c(OC)c1OC | -13 | -11% | -5% | 0% | 2µM* | -9%

Source: PubChem
